Sampled rows, rich in hits. Any-hit rate of the full collection: about 19%.
HepG2 viability = HepG2 cytotoxicity, counter-screen for TGF-b inhibitors | AID 588856 | Potency, µM (series often up to 46.1 µM), inactives show top-dose activity change, negative = cytotoxicity, hits mostly cytotoxic | 410,000 tested, 0.76% active | HepG2 CAGA-GFP viability, ATP luminescence, 18 h; note: potency is the fitted concentration of half-maximal effect
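HepG2 CAGA-GFP cells (1000/well, DMEM with 1% FBS) received compound, then TGF-beta at 500 pg/mL final, and were incubated 18 hours at 37 degrees C. Viability was read by CellTiter-Glo luminescence. Media-only wells were set as complete cell-killing and DMSO as no toxicity.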
IL1B secr inh = blocks inflammasome-driven IL-1 beta release; THP-1 LPS/ATP IL-1B secretion, AlphaLISA, 16 h; active compounds read low; activity change, % at 57.5 µM; 360,000 tested, 4.7% active; in the data active = activity change below about -50%; inconclusive = mostly about -30% to -49%; note: % is set by controls: 0 for no effect and ±100 for the full control effect
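THP-1 cells pretreated 1 hr with compounds (up to 57.5 uM final), then stimulated with LPS (250 ng/mL final) plus ATP (1.25 mM final); secreted IL-1B measured by AlphaLISA after 16 hr, decreased signal indicating inhibition.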
ASM inhibitor = blocks human secretory acid sphingomyelinase. placental ASM, HMU-PC fluorogenic substrate, 60 min. Potency, µM (titrated, usually from 57.5 µM), for the others: top-dose activity change, negative = inhibition, usual class: inhibitors. 340,000 tested, 0.006% active. AID 504937; note: potency is the fitted concentration of half-maximal effect
Target sequence (P17405 47-631 limits assumed): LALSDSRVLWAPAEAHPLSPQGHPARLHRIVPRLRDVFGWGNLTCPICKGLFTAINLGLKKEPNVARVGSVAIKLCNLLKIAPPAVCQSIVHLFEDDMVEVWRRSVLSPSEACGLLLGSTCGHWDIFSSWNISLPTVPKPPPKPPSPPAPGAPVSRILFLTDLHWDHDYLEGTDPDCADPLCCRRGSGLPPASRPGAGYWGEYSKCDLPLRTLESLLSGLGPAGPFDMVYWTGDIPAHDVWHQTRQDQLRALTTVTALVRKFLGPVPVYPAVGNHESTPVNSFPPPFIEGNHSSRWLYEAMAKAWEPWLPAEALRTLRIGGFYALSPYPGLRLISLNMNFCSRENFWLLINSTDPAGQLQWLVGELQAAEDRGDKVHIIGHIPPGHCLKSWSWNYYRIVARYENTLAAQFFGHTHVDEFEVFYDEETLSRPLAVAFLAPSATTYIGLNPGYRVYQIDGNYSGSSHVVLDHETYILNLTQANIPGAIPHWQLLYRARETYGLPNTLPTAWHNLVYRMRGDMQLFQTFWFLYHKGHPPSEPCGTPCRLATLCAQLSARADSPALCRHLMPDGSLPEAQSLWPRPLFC
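Fluorogenic HMU-PC substrate (9 uM final) is turned over by placental ASM in 60 min at 37 C after a 10 min compound preincubation. Reaction ended by alkaline stop (pH 10), with fluorescence read at 386/447 nm.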
TDP1 cell noCPT = qHTS for Inhibitors of human tyrosyl-DNA phosphodiesterase 1 (TDP1): qHTS in cells in absence of CPT | DT40 Tdp1-/- hTDP1 cells, no CPT, ATP luminescence, 48 h | Potency, µM (top dose mostly 46.2 µM), inactives show at the highest dose activity change, negative = growth inhibition, hits mostly inhibitors | 420,000 tested, 15% active; note: potency is the fitted concentration of half-maximal effect; % is set by controls: 0 for no effect and ±100 for the full control effect; nearly all actives have a fitted effect of over 55% in size
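Growth of hTDP1-complemented DT40 Tdp1-knockout cells is measured by ATP luminescence after at least 48 hr compound exposure at 37 °C, with DMSO substituting for the 20 nM CPT used in the parallel screen.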
DT40 TDP1 CPT = growth inhibition of DT40 Tdp1-/-;hTDP1 cells with camptothecin (screen for TDP1 inhibitors). Potency, µM (titrated, usually from 46.2 µM), for inactives: at the highest dose activity change, negative = growth inhibition, hits mostly inhibitors. 420,000 tested, 12% active. chicken DT40 Tdp1-/-;hTDP1 cells + 20 nM CPT, ATP luminescence, 48 h. AID 686979; note: potency is the fitted concentration of half-maximal effect; % is set by controls: 0 for no effect and ±100 for the full control effect; nearly all actives have a fitted effect of over 55% in size
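Chicken DT40 Tdp1-/- cells complemented with human TDP1, 400 cells/well, exposed to compounds plus 20 nM camptothecin for at least 48 h at 37 C; viability read as ATP content by CellTiter-Glo luminescence.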
TGFb SMAD3 inh = inhibitors of TGF-b signaling; HepG2 CAGA-GFP TGF-b/SMAD3 reporter, GFP fluorescence, 18 h; TGF-beta stimulated, 500 pg/mL final; Potency, µM (top dose mostly 46.1 µM), without a hit: at the highest dose activity, negative = inhibition, usual class: inhibitors; 410,000 tested, 1.2% active; AID 588855; note: potency is the fitted concentration of half-maximal effect; % is set by controls: 0 for no effect and ±100 for the full control effect; nearly all actives have a fitted effect of over 65% in size
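Per well, imaged GFP fluorescence of HEPG2 CAGA-GFP cells gives the signal; cells get compound, then TGF-beta (500 pg/mL final), 18 h at 37 degrees C; %Activity versus -TGF-beta and +DMSO controls.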
Active calls of the source: *; [ ] = dose if it differs, or a comment. Unless noted, calls come from the whole dose curve; as a rule, active = well fitted curve in the direction sought with a large enough effect; inconclusive = small, poorly fitted or top-dose-only effect, or another doubt; inactive = no such curve, though single readings can be large; an effect the other way counts as inactive or inconclusive.

`COc1ccccc1-c1cccc2nccn12` gave HepG2 viability 5.6%, IL1B secr inh -0.8, TDP1 cell noCPT -14.9%, DT40 TDP1 CPT inconclusive and TGFb SMAD3 inh 3.7%.
For Cc1cccc(OCC(=O)N(Cc2ccc(C)o2)C2CCS(=O)(=O)C2)c1 (stereo not drawn) the results were HepG2 viability -6.6%, IL1B secr inh 8.8, ASM inhibitor -2.4%, TDP1 cell noCPT 1.3%, DT40 TDP1 CPT 0.0% and TGFb SMAD3 inh -11.0%.
Screening O=C(OCc1ccccc1Cl)c1ccc(-c2nnn(Cc3ccccc3Cl)n2)cc1 returned HepG2 viability -2.0% and TGFb SMAD3 inh 41.0%.
Screening COc1ccc(CC(=O)Nc2cccc(C(C)=O)c2)cc1S(=O)(=O)N1CCOCC1 returned HepG2 viability -29.3%, IL1B secr inh 10.3, ASM inhibitor -3.1%, TDP1 cell noCPT 4.0%, DT40 TDP1 CPT -1.6% and TGFb SMAD3 inh -0.6%.
C=CCc1ccccc1OCC(O)CN(C(C)C)C(C)C (stereo not drawn) was read as HepG2 viability 2.9%, IL1B secr inh -16.7, ASM inhibitor -7.6%, TDP1 cell noCPT 23.1µM*, DT40 TDP1 CPT -24.5% and TGFb SMAD3 inh -4.4%.
For Cc1cccc(NC(=O)c2ccccc2OCC(=O)c2ccccc2)c1 the results were HepG2 viability 0.2%, IL1B secr inh inconclusive, ASM inhibitor -11.1%, TDP1 cell noCPT 16.4µM*, DT40 TDP1 CPT inconclusive and TGFb SMAD3 inh -5.7%.
Nc1cc(=O)[nH]c(SCc2cccc(Cl)c2)n1 was read as HepG2 viability -3.8%, IL1B secr inh 84.3, ASM inhibitor -1.0%, TDP1 cell noCPT inconclusive, DT40 TDP1 CPT 23.1µM* and TGFb SMAD3 inh 3.9%.
Screening Cc1ccc(Nc2nnc(SCC(=O)Nc3cccc(S(=O)(=O)N4CCCCC4)c3)s2)cc1 returned HepG2 viability -21.3%, IL1B secr inh -14.5, ASM inhibitor -11.4%, TDP1 cell noCPT 18.4µM*, DT40 TDP1 CPT inconclusive and TGFb SMAD3 inh inconclusive.
For COc1cc2nc(N3CCCN(C)CC3)nc(NC3CCCCC3)c2cc1OC the results were TDP1 cell noCPT 8.91µM* and DT40 TDP1 CPT 7.94µM*.
For CCc1cccc(NC(=O)C2CCCN(S(=O)(=O)c3cccs3)C2)c1 (stereo not drawn) the results were HepG2 viability -6.5%, IL1B secr inh -16.0, ASM inhibitor -1.6%, TDP1 cell noCPT 13µM*, DT40 TDP1 CPT 16.4µM* and TGFb SMAD3 inh inconclusive.
COc1ccc(C(C)=O)cc1CN1C(=O)C(C)ON=C1c1ncccc1C (stereo not drawn) was read as HepG2 viability 10.6%, IL1B secr inh -23.5, TDP1 cell noCPT 10.1%, DT40 TDP1 CPT -11.2% and TGFb SMAD3 inh 7.2%.
Screening Cc1c(NS(=O)(=O)c2ccc(NC(=O)CCC(=O)O)cc2)c(=O)n(-c2ccccc2)n1C returned HepG2 viability 1.0%, IL1B secr inh -71.1*, ASM inhibitor 1.8%, TDP1 cell noCPT 2.5%, DT40 TDP1 CPT -20.8% and TGFb SMAD3 inh 0.0%.
CCOC(=O)[C@H](CCc1ccccc1)N[C@H]1CCCN2CCC[C@@H](C(=O)O)N2C1=O was read as TDP1 cell noCPT -13.5% and DT40 TDP1 CPT -24.5%.
Screening CC1CCCN(CCC(=O)Nc2ccc(F)c(F)c2)C1 (stereo not drawn) returned HepG2 viability -13.9%, IL1B secr inh -13.2, ASM inhibitor -2.0%, TDP1 cell noCPT 8.7%, DT40 TDP1 CPT 6.3% and TGFb SMAD3 inh 0.5%.
O=c1[nH]c2ccccc2nc1/C=C/c1ccc(O)cc1 was read as HepG2 viability -30.2%, IL1B secr inh -76.0*, ASM inhibitor 50.9%, TDP1 cell noCPT 14.6µM*, DT40 TDP1 CPT inconclusive and TGFb SMAD3 inh inconclusive.
For Cc1ccc(SCc2nc(-c3ccc(C(=O)NCc4ccccc4Cl)cc3)oc2C)cc1 the results were HepG2 viability -16.4%, TDP1 cell noCPT 9.2µM*, DT40 TDP1 CPT 8.2µM* and TGFb SMAD3 inh -0.4%.
For Cc1cn([C@H]2C[C@H](N=[N+]=[N-])[C@@H](CO)O2)c(=O)[nH]c1=O the results were HepG2 viability -14.7%, IL1B secr inh 82.7, ASM inhibitor 4.9%, TDP1 cell noCPT 7.5µM*, DT40 TDP1 CPT 21.1µM* and TGFb SMAD3 inh -21.3%.
For N#Cc1cnc2nc(SCc3ccccc3)nn2c1 the results were HepG2 viability -16.1%, IL1B secr inh -69.5*, ASM inhibitor -1.1%, TDP1 cell noCPT inconclusive, DT40 TDP1 CPT -0.9% and TGFb SMAD3 inh -1.0%.
`COc1ccc(OC)c(CNCc2c(C(=O)O)n(Cc3ccccc3)c3cc(OC)ccc23)c1` gave HepG2 viability -2.0%, TDP1 cell noCPT inconclusive, DT40 TDP1 CPT inconclusive and TGFb SMAD3 inh -8.0%.
`COc1ccc(OC)c(CNC(=O)Nc2cn(CC(C)C)c(=O)c3ccccc23)c1` gave HepG2 viability -3.0%, TDP1 cell noCPT inconclusive, DT40 TDP1 CPT inconclusive and TGFb SMAD3 inh -16.5%.
For C/C(=N\NC(=O)C1CC1)c1ccc2c(c1)OCCO2 the results were HepG2 viability -4.3%, IL1B secr inh -17.4, ASM inhibitor -5.4%, TDP1 cell noCPT -0.5%, DT40 TDP1 CPT -0.8% and TGFb SMAD3 inh 0.2%.
Screening C=CCN(CC=C)CC(O)Cn1c2ccccc2c2ccccc21 (stereo not drawn) returned HepG2 viability -38.5%, IL1B secr inh -73.9*, ASM inhibitor 2.7%, TDP1 cell noCPT 23.1µM*, DT40 TDP1 CPT inconclusive and TGFb SMAD3 inh inconclusive.
`Cc1c(C(=O)N(C)Cc2cscn2)sc2ncnc(NC[C@H]3CCc4ccccc4O3)c12` gave TDP1 cell noCPT inconclusive and DT40 TDP1 CPT -19.1%[9.04 µM].

Screens from PubChem BioAssay.
